# Bioassay records as filed in PubChem BioAssay.
# Only some compounds are listed: those with a hit (about 6.9% of all), similar ones and a draw of the others.
# ASM inhibitor: blocks human secretory acid sphingomyelinase; AID 504937; placental ASM, HMU-PC fluorogenic substrate, 60 min; Potency, µM (titrated, usually from 57.5 µM), for inactives: at the top dose activity change, negative = inhibition, most hits filed as inhibitors; actives 0.006% (n = 340,000); note: potency is the fitted concentration of half-maximal effect
# Target sequence (P17405 47-631 limits assumed): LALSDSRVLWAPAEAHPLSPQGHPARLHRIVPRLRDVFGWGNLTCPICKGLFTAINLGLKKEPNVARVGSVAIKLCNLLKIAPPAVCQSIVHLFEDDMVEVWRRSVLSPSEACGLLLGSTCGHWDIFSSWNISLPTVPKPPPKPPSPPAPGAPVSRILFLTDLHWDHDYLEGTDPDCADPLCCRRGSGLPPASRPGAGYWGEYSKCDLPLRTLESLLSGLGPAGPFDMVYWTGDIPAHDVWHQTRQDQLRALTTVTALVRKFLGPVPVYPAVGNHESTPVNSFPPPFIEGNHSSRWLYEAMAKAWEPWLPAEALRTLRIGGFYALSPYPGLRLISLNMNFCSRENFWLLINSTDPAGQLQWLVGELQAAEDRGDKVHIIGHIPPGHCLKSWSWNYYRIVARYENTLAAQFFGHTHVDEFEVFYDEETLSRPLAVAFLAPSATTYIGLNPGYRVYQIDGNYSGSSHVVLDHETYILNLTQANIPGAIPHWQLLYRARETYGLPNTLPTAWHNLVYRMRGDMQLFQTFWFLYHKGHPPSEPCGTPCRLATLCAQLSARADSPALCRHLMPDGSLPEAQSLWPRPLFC
#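 Human placenta-derived ASM enzyme was preincubated with compound for 10 minutes at room temperature, then given fluorogenic substrate HMU-PC0 (9 uM final) for 60 minutes at 37 °C; a pH 10 stop preceded fluorescence reading at Ex 386/Em 447 nm.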
# SW480 rerep: induces DNA re-replication in SW480 colon adenocarcinoma cells; SW480 DNA re-replication, Hoechst DNA content imaging, 48 h; Potency, µM (doses to about 46.1 µM), for the others: at the highest dose re-replication activation, most hits filed as activators; actives 1.8% (n = 340,000); AID 624297; note: potency is the fitted concentration of half-maximal effect; % of control where 0% means no effect; nearly all actives have a fitted effect of over 55% in size
#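 DNA re-replication was detected as more nuclei of elevated Hoechst intensity after 48 hr exposure to compound (23 nL pinned per well of 250 cells).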
# Giardia killer: kills Giardia lamblia. Giardia lamblia trophozoite viability. activity change, % at 7.66 µM, hits read low. actives 0.15% (n = 340,000); in the data active = activity change below about -80%; inconclusive = between about -30% and that limit;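 note: parasites exposed to compound for two days anaerobically before the ATP read; % is set by controls: 0 for no effect and ±100 for the full control effect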
#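 Trophozoites 100 cells/well + cpd; 48 hrs, 37 deg C, anaerobic. ATPLite 1-Step added, 15-30 min RT, luminescence read (ATP-based viability).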
# KB-V1 cytotox: kills drug-selected multidrug resistant KB-V1 cells; Potency, µM (series often up to 46.1 µM), most hits filed as cytotoxic; actives 3.4% (n = 400,000); KB-V1 MDR cells viability, CellTiter-Glo, 72 h; note: potency is the fitted concentration of half-maximal effect; % is set by controls: 0 for no effect and ±100 for the full control effect; nearly all actives have a fitted effect of over 60% in size
#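 Following 72 h at 37 degrees C with compound, KB-V1 cell viability was read by CellTiter-Glo luminescence, medium being phenol-red-free DMEM plus 10% FBS; concentration-response parameters came from normalized, curve-fitted qHTS data.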
# MCF10A rereplic: inducers of DNA re-replication in MCF 10A breast cells. MCF 10A DNA re-replication, Hoechst nuclear intensity, 48 h. actives 2.9% (n = 350,000). Potency, µM (series often up to 46.1 µM), for the others: at the top dose activity, positive = re-replication, usual class: activators; note: potency is the fitted concentration of half-maximal effect; % of control where 0% means no effect; nearly all actives have a fitted effect of over 50% in size
# KB-3-1 tox: KB-3-1 parental cell cytotoxicity; KB-3-1 viability, CellTiter-Glo ATP luminescence, 72 h; Potency, µM (highest dose often 46.1 µM), most hits filed as cytotoxic; actives 1.4% (n = 400,000); AID 1347075; note: potency is the fitted concentration of half-maximal effect; % is set by controls: 0 for no effect and ±100 for the full control effect; nearly all actives have a fitted effect of over 60% in size
#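 Parental KB-3-1 viability, qHTS format: 72 h compound exposure, 37 °C; CellTiter-Glo; media-only wells and DMSO plates as controls; concentration-effect fits on corrected data.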
# Numbers without * were called inactive; i = inactive; ? = inconclusive; nt = not tested or not shown; [ ] = remark or other dose. Unless noted, calls come from the whole dose curve; as a rule, active = well fitted curve in the direction sought with a large enough effect; inconclusive = small, poorly fitted or top-dose-only effect, or another doubt; inactive = no such curve, though single readings can be large; an effect the other way counts as inactive or inconclusive.
SMILES,ASM inhibitor,SW480 rerep,Giardia killer,KB-V1 cytotox,MCF10A rereplic,KB-3-1 tox
CCCN(CCC)c1cc(C)nc2nc(-c3ccc(C(C)(C)C)cc3)nn12,nt,nt,nt,i,nt,i
O=C(NC(=S)Nc1ccc(N2CCCCC2)cc1)c1ccco1,-1%,?,-12,8.2µM*,?,i
CCOC(=O)N1CCN(c2ncc3c(n2)CC(c2ccccc2O)CC3=O)CC1 (centres undefined),nt,nt,nt,18µM*,nt,?
Cc1nn(Cc2ccc(Cl)cc2Cl)c(C)c1NC(=O)c1nn(C)cc1Cl,0%,-14%,-10,?,-6%,?
Cc1ccc(S(=O)(=O)Oc2ccccc2)cc1,-1%,-4%,9,i,-2%,i
COc1ccc(-c2cc(NC(C)=O)c3ncc(-c4ccc(OC)c(OC)c4)n3c2)cc1OC,nt,nt,nt,12µM*,nt,?
Cn1c(/C=N/O)nc2ccccc21,1%,-9%,23,i,2%,i
CCc1ccccc1N1CC(c2nc3ccccc3n2CCCOc2ccc(Cl)cc2)CC1=O (centres undefined),nt,nt,nt,i,nt,i
Cc1cc(N2CCC(C)CC2)nc2ccc(NC(=O)/C=C/c3cccc(Cl)c3)cc12,nt,nt,nt,i,nt,i
COc1ccc(NC(=O)CN2CCC(C)CC2)c([N+](=O)[O-])c1,-10%,2%,0,i,-5%,i
CCOc1ccccc1N(C)C(=O)c1cc2c(=O)n(CC)c3ccccc3c2s1,-17%,18µM*,14,i,3.7µM*,?
COc1ccc2c(=O)c3c(=O)n(Cc4ccco4)c(-c4ccccc4)nc3oc2c1,-8%,0%,12,4.6µM*,22%,i
Nc1ncnc(Sc2ncccn2)c1[N+](=O)[O-],-4%,?,1,?,?,3.7µM*
O=C(CCNc1ccccc1)c1cccc([N+](=O)[O-])c1,0%,8.2µM*,-3,i,3.7µM*,i
O=C(O)c1ccc(/C=N/NC(=O)c2cc3c(ccc4ccccc43)o2)cc1,8%,2%,43,i,2%,i
Cc1ccc(C(C(=O)NC2CCCCC2)N(C(=O)Cc2c[nH]c3ccccc23)c2ccccc2)o1 (centres undefined),-2%,14%,-11,4.1µM*,?,18µM*
CC(C)Cc1nc2oc3c(NCC4CCCO4)ncnc3c2c2c1CCC2 (centres undefined),-4%,-4%,7,10µM*,?,?
CC(C)(C)n1nc(-c2ccc(Cl)cc2)c2c(N)ncnc21,-1%,0%[9.22 µM],-6,21µM*,?,?
COc1ccccc1N1CCN(C(=O)c2cnn(C(C)(C)C)c2C2CCN(C(=O)OC(C)(C)C)CC2)CC1,nt,nt,nt,i,nt,i
O=C(Nc1nc(-c2ccc(F)c(F)c2)cs1)c1ccc(OCC2CCCO2)cc1 (centres undefined),-4%,1%,-3,?,-3%,?
Cc1[nH]c2ccccc2c1/C=C/c1ccnc2ccccc12,nt,nt,nt,7.3µM*,nt,8.2µM*
CCCCn1c(=O)nc2n(-c3ccc(Cl)cc3)c3ccccc3cc-2c1=O,187%,-4%,13,8.2µM*,-5%,i
c1csc(-c2nn3c(C4COc5ccccc5O4)nnc3s2)c1 (centres undefined),-16%,3.7µM*,-8,?,?,i
O=S(=O)(Nc1cccc(-c2ccc(N3CCCC3)nn2)c1)c1ccc(F)c(C(F)(F)F)c1,nt,nt,nt,i,nt,i
Oc1c(C(c2ccccc2Cl)N2CCCC2)ccc2cccnc12 (centres undefined),2%,-4%,25,i,?,13µM*
SMILES,ASM inhibitor,SW480 rerep,Giardia killer,KB-V1 cytotox,MCF10A rereplic,KB-3-1 tox
COc1ccc(CCNC(=O)CSc2nnc(-c3ccccc3)o2)cc1OC,2%,-12%,3,21µM*,0%,i
Cc1[nH]cnc1C(=O)N/N=C/c1c(Cl)cccc1Cl,-1%,0%,-29,21µM*,4%,16µM*
Cc1ccc(/C=N/c2sc(Cc3ccccc3)c(C)c2C(N)=O)o1,4%,-442%,-26,?,?,?
C=C1NN(Cc2ccc(OC)cc2)C(=O)N1c1ccccc1,nt,nt,nt,i,nt,i
COc1ccc(CNC(=O)CCCn2ccc3cc(S(=O)(=O)N4CCCC4)ccc32)cc1,-5%,7.3µM*,-5,?,21µM*,?
CC(=O)n1cc([C@@H]2C=C(C(=O)NCc3ccccc3)O[C@H](OCc3ccc(CO)cc3)C2)c2ccccc21,-2%,-4%,13,i,13µM*,i
O=C(Nc1ccc(Cl)cc1)C1CCCCN1S(=O)(=O)c1ccccc1 (centres undefined),0%,?,24,3.7µM*,?,23µM*
CN(C)c1ccc(NC(=O)/C=C/c2c(Cl)cccc2Cl)cc1,-6%,6%,1,13µM*,16µM*,?
Cc1ccc(C)c(S(=O)(=O)N2CCCCC2CCNC(=O)C(=O)NCc2cccnc2)c1 (centres undefined),2%,?,0,?,11%,i
Cc1ccc(S(=O)(=O)Nc2ccccc2-c2ccccc2NS(=O)(=O)c2ccc(C)cc2)cc1,-12%,-3%,8,?,?,?
CC1=C(C(=O)Nc2ccccc2C)C(c2cccs2)NC(=S)N1 (centres undefined),2%,-20%,8,i,2%,i
CCS(=O)(=O)N(CC(=O)Nc1cccc2ccccc12)c1ccc(OC)cc1,-1%,-1%,3,13µM*,4%,i
COc1cccc(OCc2cc(C3Nc4ccccc4C(=O)N3Cc3ccccc3)ccc2OC)c1 (centres undefined),nt,nt,-8,i,nt,i
CCOC(=O)N1CCN(S(=O)(=O)c2ccc(C(=O)NNc3nc4cc(C)cc(C)c4s3)cc2)CC1,-23%,?,-5,i,?,4.1µM*
CN1CCN(c2cc(-c3cccc(C(=O)O)c3)nc3ccnn23)CC1,nt,nt,nt,i,nt,i
CCCc1c(C(=O)N/N=C(\C)c2ccccn2)nnn1-c1nonc1N,nt,nt,nt,?,nt,5.8µM*
CSc1nc(Nc2ccc(C)cc2)c(C#N)c(-c2ccccc2)n1,nt,nt,nt,i,nt,i
Cc1ccc2c(c1)S/C(=C\c1cccc[n+]1C)N2CCO,-2%,-40%,2,?,1%,?
Cc1cc(N2CCN(C(=O)c3ccco3)CC2)n2ncc(-c3ccccc3)c2n1,31%,2%,20,i,?,i
COc1ccc2cc(C(C)C(=O)N3CCC(C)CC3)ccc2c1 (centres undefined),0%,?,1,?,?,21µM*
CCOC(=O)c1sc2ccccc2c1OC(=O)c1ccccc1OC,87%,0.58µM*,-6,i,?,i
